Several values for one entry are separate records, joined by “and”; a condition that tells them apart may be missing. Equal values may be shown once. Records with an inconclusive call do not appear. A call without a number means that no potency is given here. Some compounds were tested as several samples or in several runs, with calls that do not always agree. Activity calls are given as the source filed them. Unless noted, the call rests on the fitted dose curve; in most records, active means well fitted curve in the direction sought with a large enough effect in the repeat runs; inconclusive means weak or mixed curves; inactive means no such curve, though single readings can be large; an effect the other way counts as inactive or inconclusive.
Columns and labels:
[1] = qHTS assay to identify small molecule agonists of the estrogen receptor alpha (ER-alpha) signaling pathway in the presence of an antagonist - cell viability counter screen (AID 1259386);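 further: cells exposed to compounds for 22 h at 37 °C before the viability read; nearly all actives have a fitted effect of over 30% in size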; further: potency means the concentration at half of the fitted maximal effect
Procedure, shortened: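 Fluorescent CellTiter-Fluor viability signal from VM7Luc4E2 cells, with the reagent added during the final hour of a 22hr compound exposure at 37C in the presence of 10.0nM ICI-182,780.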

[2] = biological target: Progesterone receptor (Homo sapiens) (UniProt P06401); test: qHTS assay to identify small molecule agonists of the progesterone receptor (PR) signaling pathway (AID 1346784; calls by dose curve; further: nearly all actives have a fitted effect of over 30% in size; further: potency means the concentration at half of the fitted maximal effect)
Procedure, shortened: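 Seed PR-UAS-bla HEK 293T cells (2% charcoal-stripped FBS), incubate 6 hr at 37C; add compounds in DMSO, 16 hr at 37C; add LiveBLAzer B/G substrate, 2 hr RT; read fluorescence intensity.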

[3] = biological target: Progesterone receptor (Homo sapiens) (UniProt P06401); test: qHTS assay to identify small molecule antagonists of the progesterone receptor (PR) signaling pathway (AID 1346795; active means well fitted inhibition curve with a large enough effect in the signal ratio in the repeat runs, not every such curve was filed as active; the % refers to the signal ratio; further: potency means the concentration at half of the fitted maximal effect)
Procedure, shortened: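 Screening used a GripTite HEK293T line with PR-responsive UAS-beta-lactamase. Cells were challenged with compound in the presence of 1 nM R5020 final for 16 hr at 37C; B/G FRET substrate, 2 hr room temperature, fluorescence.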

[4] = qHTS assay to identify small molecule antagonists of the progesterone receptor (PR) signaling pathway - cell viability counter screen (AID 1346798); further: series mostly up to about 92 µM; nearly all actives have a fitted effect of over 50% in size
Procedure, shortened: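 Measures cytotoxicity in parallel with the PR antagonist reporter read: HEK293T PR-UAS-bla cells get compound and R5020 for 16 hr, and remaining viable cells are quantified by CellTiter-Glo luminescence.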

[5] = qHTS assay to identify small molecule agonists of the progesterone receptor (PR) signaling pathway - cell viability counter screen (AID 1346799; calls by dose curve; further: nearly all actives have a fitted effect of over 45% in size)
Procedure, shortened: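 Using the same plates as the PR reporter screen, HEK293T PR-UAS-bla cells received compounds for 16 hr at 37C and were then lysed with CellTiter-Glo; luminescence was read 30 min later at room temperature.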

[6] = qHTS assay to identify small molecule antagonists of the TGF-beta/Smad signaling pathway - cell viability counter screen (AID 1346824); further: nearly all actives have a fitted effect of over 50% in size
Procedure, shortened: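 SBE-bla HEK 293T cells were plated overnight at 37 C, then given compounds in DMSO plus TGF-beta1 (added as 0.25 ng/mL solution) for 5 hr. After the bla read, CellTiter-Glo was added to the same wells and luminescence read after 30 min at room temperature.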

[7] = qHTS assay to identify small molecule agonists of the TGF-beta/Smad signaling pathway - cell viability counter screen (AID 1346829); further: nearly all actives have a fitted effect of over 45% in size; further: potency means the concentration at half of the fitted maximal effect
Procedure, shortened: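 SBE-bla HEK 293T cells plated overnight, compound exposure 5 hr at 37 C. Viability read in the same wells by CellTiter-Glo luminescence after 30 min at room temperature, following the beta-lactamase read.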

[8] = qHTS assay to identify small molecule agonists of the TGF-beta/Smad signaling pathway (AID 1346859; active means well fitted activation curve with a large enough effect in the signal ratio in the repeat runs, not every such curve was filed as active; the % refers to the signal ratio; further: series mostly up to about 77 µM)
Procedure, shortened: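 Beta-lactamase reporter activity downstream of Smad binding elements was measured in stably transfected HEK 293T cells; compounds were incubated for 5 hr, substrate for 2 hr at room temperature.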

[9] = biological target: Thyrotropin-releasing hormone receptor (Homo sapiens) (UniProt P34981); test: qHTS assay to identify small molecule antagonists of the thyrotropin-releasing hormone receptor (TRHR) signaling pathway (AID 1346877; active means well fitted inhibition curve with a large enough effect in the repeat runs, not every such curve was filed as active; further: series mostly up to about 51 µM)
Procedure, shortened: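 In this cell-based calcium flux format, HEK293 cells expressing TRHR received test compound for 5 min before the agonist TRH (1 nM final). Dye loading lasted 2 h at 37 °C.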

[10] = biological target: Thyrotropin receptor (Homo sapiens) (UniProt P16473); test: qHTS assay to identify small molecule antagonists of the thyroid stimulating hormone receptor (TSHR) signaling pathway (AID 1259385; calls by dose curve; further: nearly all actives have a fitted effect of over 20% in size)
Procedure, shortened: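 TSHR-HEK293 cells were plated and held 18 h at 37C/5% CO2, then given compound plus Ro20-1724 and stimulated with TSH at 1.5 ng/mL final. After 30 min at room temperature, cAMP was detected with cAMP-d2/anti-cAMP-cryptate (1 h) by fluorescence.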

Progesterone receptor (Homo sapiens), sequence (P06401 whole entry, looked up): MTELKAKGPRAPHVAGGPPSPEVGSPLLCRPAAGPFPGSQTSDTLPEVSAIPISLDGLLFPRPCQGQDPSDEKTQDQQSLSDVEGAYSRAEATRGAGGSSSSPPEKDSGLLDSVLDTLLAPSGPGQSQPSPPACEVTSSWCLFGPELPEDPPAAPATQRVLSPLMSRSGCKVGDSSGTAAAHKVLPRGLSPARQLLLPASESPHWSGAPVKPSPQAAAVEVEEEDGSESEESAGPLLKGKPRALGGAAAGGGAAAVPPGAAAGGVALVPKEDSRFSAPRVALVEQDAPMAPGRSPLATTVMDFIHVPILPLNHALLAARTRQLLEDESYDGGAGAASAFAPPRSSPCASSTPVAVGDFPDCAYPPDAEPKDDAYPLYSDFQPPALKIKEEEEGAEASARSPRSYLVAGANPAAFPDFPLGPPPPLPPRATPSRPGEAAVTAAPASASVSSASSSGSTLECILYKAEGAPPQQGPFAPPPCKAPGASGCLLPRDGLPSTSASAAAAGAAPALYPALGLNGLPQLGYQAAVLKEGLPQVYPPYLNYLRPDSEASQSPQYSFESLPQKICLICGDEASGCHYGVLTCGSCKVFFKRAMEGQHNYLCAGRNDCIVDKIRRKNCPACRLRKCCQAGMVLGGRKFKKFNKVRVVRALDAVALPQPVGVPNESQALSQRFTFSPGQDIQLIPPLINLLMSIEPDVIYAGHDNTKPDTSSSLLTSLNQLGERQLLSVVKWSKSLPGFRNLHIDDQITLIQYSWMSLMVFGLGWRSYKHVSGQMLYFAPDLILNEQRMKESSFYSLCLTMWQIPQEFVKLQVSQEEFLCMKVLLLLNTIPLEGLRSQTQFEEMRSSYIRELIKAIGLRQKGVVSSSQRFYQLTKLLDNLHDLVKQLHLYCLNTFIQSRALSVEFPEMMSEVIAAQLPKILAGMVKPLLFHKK
Thyrotropin-releasing hormone receptor (Homo sapiens), sequence (P34981 whole entry, looked up): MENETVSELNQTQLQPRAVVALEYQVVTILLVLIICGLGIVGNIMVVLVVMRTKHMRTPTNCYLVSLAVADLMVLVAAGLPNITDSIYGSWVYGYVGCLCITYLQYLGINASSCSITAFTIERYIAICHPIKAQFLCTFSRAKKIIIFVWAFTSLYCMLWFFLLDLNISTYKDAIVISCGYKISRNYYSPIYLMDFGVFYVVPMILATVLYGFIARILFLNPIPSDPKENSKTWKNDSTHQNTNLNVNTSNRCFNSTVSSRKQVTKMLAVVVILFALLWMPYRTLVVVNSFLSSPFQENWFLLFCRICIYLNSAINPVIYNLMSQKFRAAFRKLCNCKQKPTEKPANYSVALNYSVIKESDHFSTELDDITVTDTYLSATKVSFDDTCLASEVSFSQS
Thyrotropin receptor (Homo sapiens), sequence (P16473 whole entry, looked up): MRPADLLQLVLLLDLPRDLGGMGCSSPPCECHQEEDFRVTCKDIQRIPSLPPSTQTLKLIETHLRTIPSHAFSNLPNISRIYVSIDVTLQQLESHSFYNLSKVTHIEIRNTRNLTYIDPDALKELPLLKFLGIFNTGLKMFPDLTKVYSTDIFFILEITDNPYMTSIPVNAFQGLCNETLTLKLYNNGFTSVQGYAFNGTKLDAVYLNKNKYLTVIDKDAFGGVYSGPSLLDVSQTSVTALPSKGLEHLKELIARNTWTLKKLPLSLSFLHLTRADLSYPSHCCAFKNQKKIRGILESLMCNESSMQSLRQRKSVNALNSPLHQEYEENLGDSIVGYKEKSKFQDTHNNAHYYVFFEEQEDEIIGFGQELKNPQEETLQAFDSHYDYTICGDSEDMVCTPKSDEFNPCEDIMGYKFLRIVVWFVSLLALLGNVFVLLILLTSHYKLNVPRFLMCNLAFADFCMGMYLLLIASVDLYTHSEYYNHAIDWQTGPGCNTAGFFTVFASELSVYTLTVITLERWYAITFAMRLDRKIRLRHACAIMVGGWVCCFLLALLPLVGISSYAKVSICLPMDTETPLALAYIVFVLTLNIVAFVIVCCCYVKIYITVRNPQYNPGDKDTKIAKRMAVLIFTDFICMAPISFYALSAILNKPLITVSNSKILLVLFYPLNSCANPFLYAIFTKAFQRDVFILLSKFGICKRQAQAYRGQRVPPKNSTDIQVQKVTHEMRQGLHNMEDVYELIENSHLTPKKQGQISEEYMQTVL

Structure (SMILES)	Potency [1]	Potency [2]	Potency [3]	Potency [4]	outcome [5]	Potency [6]	Potency [7]	outcome [8]	outcome [9]	outcome [10]
COS(=O)(=O)OC	inactive	inactive	inactive	inactive	inactive	inactive	inactive	inactive	inactive	–
C[C@H]1C(=O)O[C@@H]2CCN3CC=C(COC(=O)[C@](C)(O)[C@]1(C)O)[C@H]23	inactive	–	–	inactive	inactive	inactive	inactive	inactive	inactive	–
O=C(O)c1cc(Oc2ccc(C(F)(F)F)cc2Cl)ccc1[N+](=O)[O-]	inactive	inactive	inactive	inactive	inactive	inactive	inactive	inactive	inactive	–
Nc1ccc(N)cc1	54.7 µM (active) and 54.5 µM (active)	inactive	inactive	inactive	inactive	inactive	inactive	inactive	inactive	–
COP(=S)(OC)Oc1ccc(SC)c(C)c1	inactive	inactive	13.5 µM (active)	inactive	inactive	inactive	inactive	inactive	inactive	–
O=C/C=C/c1ccccc1	inactive	inactive	inactive	inactive	inactive	inactive	inactive	inactive	inactive	–
Cc1cccc(N)c1	inactive	inactive	inactive	inactive	inactive	inactive	inactive	inactive	inactive	–
O=[N+]([O-])c1ccc(Cl)c(Cl)c1	inactive	inactive	inactive	inactive	inactive	inactive	inactive	inactive	inactive	–
O=C(O)C(Br)Br	inactive	inactive	inactive	inactive	inactive	inactive	inactive	inactive	inactive	–
C=CC#N	inactive	inactive	inactive	inactive	inactive	inactive	inactive	inactive	inactive	–
Cl/C=C/Cl	inactive	inactive	inactive	inactive	inactive	inactive	inactive	inactive	inactive	–
CNC(=O)O/N=C/C(C)(C)S(C)(=O)=O	inactive	inactive	inactive	inactive	inactive	inactive	inactive	inactive	inactive	–
ClC(Cl)c1ccccc1	inactive	inactive	inactive	inactive	inactive	inactive	inactive	inactive	inactive	–
COC(=O)Nc1cccc(OC(=O)Nc2cccc(C)c2)c1	inactive	inactive	inactive	inactive	inactive	inactive	inactive	inactive	–	–
CC(C)(C)C(=O)CCl	inactive	inactive	inactive	inactive	inactive	inactive	inactive	inactive	inactive	–
OCC(O)CCl (stereo not given)	inactive	–	–	inactive	inactive	inactive	inactive	inactive	–	–
Oc1c(Br)cc(Br)cc1Br	inactive	inactive	–	inactive	–	inactive	inactive	inactive	inactive	–
CNC(=O)O/N=C(\SC)C(=O)N(C)C	inactive	inactive	inactive	inactive	inactive	inactive	inactive	inactive	–	–
Cc1cccc(N)c1C	inactive	15.9 µM (active) and inactive	inactive	inactive	inactive	inactive	inactive	inactive	inactive	–
C=CC(=O)OCCCCCC(C)C	inactive	inactive	inactive	inactive	inactive	inactive	inactive	inactive	inactive	–
CN(C)C(=O)Cl	inactive	inactive	inactive	inactive	inactive	inactive	inactive	inactive	inactive	–
CNC(=O)O/N=C/C(C)(C)S(C)=O (stereo not given)	inactive	inactive	inactive	inactive	inactive	–	24.9 µM (active) and inactive	inactive	inactive	–
O=C(O)COc1ccccc1	inactive	inactive	inactive	inactive	inactive	inactive	inactive	inactive	inactive	–
Cc1cc(Cl)ccc1OC(C)C(=O)O (stereo not given)	–	inactive	inactive	inactive	inactive	inactive	inactive	inactive	–	–
CN(C)C(=O)C(c1ccccc1)c1ccccc1	inactive	inactive	inactive	inactive	inactive	inactive	inactive	inactive	inactive	–
Cc1cccc(C)c1N	inactive	inactive	inactive	inactive	inactive	inactive	inactive	inactive	inactive	–
CN(C)C(=O)Nc1cccc(C(F)(F)F)c1	inactive	inactive	inactive	inactive	inactive	inactive	inactive	inactive	inactive	–
C=C(C)C(=O)OCC(CC)CCCC (stereo not given)	–	inactive	inactive	–	inactive	inactive	inactive	inactive	–	inactive
CCCCCCCCCCCCCCCCCC(=O)O	inactive	inactive	10.8 µM (active) and inactive	inactive	inactive	inactive	inactive	inactive	–	–
N#CN=C(N)N	inactive	inactive	inactive	inactive	inactive	inactive	inactive	inactive	inactive	–

From PubChem BioAssay (Tox21)
